This passage reports outcome results from PubChem BioAssay (NCATS).

Structures are written as SMILES. Activity calls are given as the source filed them. The call rests on the fitted dose curve; in most records, active means well fitted activation curve with a large enough effect; inconclusive means small, poorly fitted or top-dose-only effect; inactive means flat fitted curve, though single readings scatter.

This experiment is described as follows: Cellular Toxicity (caspase-3) Mesangial (AID 660).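 Further: combined caspase 3 and 7 activity read by Caspase-Glo luminescence; cells exposed to compound for 16 h before the caspase read.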 Particulars: mesangial cells, normalized: DMSO 0%, 100 µM tamoxifen 100%; series mostly up to 91.7 µM. An excerpt: NIH Chemical Genomics Center [NCGC]
NIH Molecular Libraries Screening Centers Network [MLSCN]
National Institutes of Environmental Health Sciences [NIEHS]
National Toxicology Program [NTP]
We have developed a 1536-well cell-based assay for quantitative high throughput screening (qHTS) against a number of cell lines to determine in vitro caspase 3/7 of small molecules. This particular assay uses the mesangial cell line which is derived from normal human renal glomeruli.
NCGC Assay Protocol Summary:
The Caspase-Glo 3/7 assay (Promega) is a homogeneous method to measure caspase-3 and caspase-7 activities in cultured cells. The quantitation of caspase 3/7 activity is based on the cleavage of a peptide-aminoluciferin substrate. After caspase cleaves the substrate the free aminoluciferin is liberated and serves as the substrate of luciferase, which generates the light. The luminescent signal is proportional to amount of caspase 3/7 activity present.
Using the Caspase-Glo 3/7 assay, the amount of caspase 3/7 activity was measured in the mesangial cell line with complete culture medium following compound treatment for 16 hours. The assay was performed in opaque white 1536-well plates. In the screen, tamoxifen and doxorubicin were used as positive controls. Library compounds were measured for their ability to cause the activation of caspase 3/7 in the cell line, as reflected by an increase in luminescence signal, in a concentration-dependent manner. Data were normalized to the controls for basal activity (DMSO only) and 100% stimulation (100 uM tamoxifen). AC50 values were determined from concentration-response data modeled with the standard Hill equation.
qHTS protocol for caspase 3/7 assay in mesangial cell line
[Step] [Parameter] [Value] [Description]
1. Reagent; 5 uL; 1000 mesangial cells/well
2. Time; 5 hr; 37 °C incubation
4. Controls; 23 nL; Tamoxifen 0.23 uM to 100 uM & doxorubicin 7.0 pM to 100 uM
5. Time; 16 hr; 37 °C incubation
6. Reagent; 5 uL; Caspase-Glo 3/7 reagent
7. Time; 20 min; Room Temperature
8. Detection; Luminescence; Viewlux plate reader
Keywords: caspase 3/7, apoptosis, mesangial cell line, luminescence, NTPHTS, NTPHTS_NCGC, NIEHS, EPA, DSSTox, MLSMR, MLSCN, NIH Roadmap, qHTS, NCGC
As to `Nc1ccc(Br)cc1`, the outcome was inactive. Take `O=NN(c1ccccc1)c1ccccc1`: the compound was called inactive. With `C=CC1CC=CCC1` (stereo not given), the compound was called inactive.

For the compound `COc1ccc(C=O)cc1OC`, the compound was called inactive.

For the compound `CCCCOCCOP(=O)(OCCOCCCC)OCCOCCCC`, the result was inactive. For `C=C(Cl)Cl`, the compound was called inactive. Under `OCC1CO1` (stereo not given) stands “inactive”.

In the case of `OCC(Br)CBr` (stereo not given), the result was inactive. Take `ClC1=C(Cl)C2(Cl)C3C(Cl)C=CC3C1(Cl)C2(Cl)Cl` (stereo not given): the result was inactive.

On to `C=CCOC(=O)c1ccccc1N`, for which the call was inactive.

With `c1ccc(N=Nc2ccccc2)cc1`, the result was inactive. For the compound `Cc1ccc2ccccc2c1`, the call was inactive. Take `C[N+](C)(C)Cc1ccccc1`: the compound was called inactive. For `CC(Cl)Cl`, the compound was called inactive. On to `CCOCN(C(=O)CCl)c1c(C)cccc1CC`, for which the compound was called inactive. Under `Cc1ccccc1N` stands “inactive”; under `c1ccc2c(c1)CCCC2`, “inactive”; under `Clc1cccc(C(Cl)(Cl)Cl)n1`, “inactive”. For `C[C@]12CC[C@H]3[C@@H](CCC4=CC(=O)CC[C@@]43C)[C@@H]1CC[C@@H]2O`, the result was inactive. For the compound `CCCCCCCC(=O)Cl`, the result was inactive.

Consider `CCC[CH2][Sn]([Cl])([Cl])[Cl]`, for which the result was inactive.

Take `CCNc1nc(Cl)nc(NC(C)C)n1`: the outcome was inactive.

In the case of `N#CCCCl`, the compound was classed as inactive. Consider `CCSC(=O)Cl`, for which the result was inactive. For the compound `C/C=C/c1ccc2c(c1)OCO2`, the compound was classed as inactive. Turning to `C=CCc1ccc2c(c1)OCO2`, the result was inactive. Turning to `CCCC(=O)Cl`, the compound was classed as inactive. Under `c1ccc(-c2ccccc2)cc1` stands “inactive”. As to `Oc1ccc(Cl)cc1Cl`, the result was inactive.

With `O=[N+]([O-])c1cccc2ccccc12`, the call was inactive. Under `Clc1nc(Cl)nc(Cl)n1` stands “inactive”; under `ClC(Cl)=C(Cl)Cl`, “inactive”.

As to `ClC(Cl)=C(Cl)C(Cl)=C(Cl)Cl`, the outcome was inactive. For the compound `C=CC(C)=O`, the outcome was inactive. Consider `CN=C=S`, for which the compound was called inactive.

As for `CCCOC(=O)c1ccccc1C(=O)OCCC`, the outcome was inactive. For the compound `CCOP(=S)(OCC)SCSC(C)(C)C`, the call was inactive.

With `CCCCOC(=O)c1ccccc1C(=O)OCCCC`, the call was inactive. In the case of `O=C(O)COc1ccc(Cl)cc1Cl`, the compound was called inactive.

Consider `Clc1cc(Cl)c(-c2cc(Cl)c(Cl)cc2Cl)cc1Cl`, for which the compound was classed as inactive.
